TCR act: Activators of T cell receptors: qHTS campaign. 330,000 tested, under 10 active. primary human leukocytes, anti-CD3, IL-2 HTRF, 48 h. Potency, µM (top dose mostly 9.22 µM), without a hit: top-dose activation of IL-2 secretion, hits mostly activators; note: % of control where 0% means no effect
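Using a-CD3 beads without co-stimulation, primary human leukocytes were exposed to compounds for 48 hr. An HTRF IL-2 kit measured the cytokine, with europium-to-d2 energy transfer producing emission at 665nm upon 320nm excitation.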
MBNL1 CUG block: qHTS Assay for Inhibitors of MBNL1-poly(CUG) RNA binding; Muscleblind-like protein 1 (Homo sapiens), Q9NR56; TR-FRET MBNL1-His/biotin-(CUG)12 binding, 665/545 ratio; Potency, µM (doses to about 57.5 µM), for inactives: at the top dose activity change, negative = inhibition, usual class: inhibitors; 0.036% of 280,000 active; AID 2675, 2010; active = well fitted inhibition curve with a large enough effect in the signal ratio, with a control signal flat, not every such curve was filed as active; inconclusive = small, poorly fitted or top-dose-only effect, or effect the other way, or a change in a side signal; inactive = no such curve, though single readings can be large or run the other way; the % refers to the signal ratio; note: potency is the fitted concentration of half-maximal effect; % is set by controls: 0 for no effect and ±100 for the full control effect
Target sequence (Q9NR56 whole entry, looked up): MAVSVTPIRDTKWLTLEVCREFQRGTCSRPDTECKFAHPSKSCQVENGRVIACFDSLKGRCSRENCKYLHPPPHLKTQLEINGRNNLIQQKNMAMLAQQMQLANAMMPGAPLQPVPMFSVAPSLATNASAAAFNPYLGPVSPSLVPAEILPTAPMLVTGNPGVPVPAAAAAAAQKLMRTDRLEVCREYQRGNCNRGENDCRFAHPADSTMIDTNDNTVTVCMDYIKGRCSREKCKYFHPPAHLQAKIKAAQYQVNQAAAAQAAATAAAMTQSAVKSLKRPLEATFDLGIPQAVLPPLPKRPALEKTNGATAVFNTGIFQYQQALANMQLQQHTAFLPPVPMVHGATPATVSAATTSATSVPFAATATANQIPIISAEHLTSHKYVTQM
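Compounds (final 92 nM to 58 uM) are added to His-tagged MBNL1 and biotin-(CUG)12, then terbium anti-His antibody and streptavidin-XL665 (5 nM final). After 60 min at room temperature, the 665/545 nm ratio is read.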
uPA surface inh: qHTS for Inhibitors of Cell Surface uPA Generation | Potency, µM (highest dose often 38.3 µM), for inactives: at the top dose activity change, negative = inhibition, actives largely listed as inhibitors | cell surface uPA generation assay, qHTS | 0.31% of 330,000 active; active = well fitted inhibition curve with a large enough effect; inconclusive = small, poorly fitted or top-dose-only effect; inactive = no such curve, though single readings can be large or run the other way; tested in mouse RAW 264.7 cells; note: potency is the fitted concentration of half-maximal effect; % is set by controls: 0 for no effect and ±100 for the full control effect; nearly all actives have a fitted effect of over 55% in size
Vif-APOBEC3G blk: qHTS for Inhibitors of Vif-A3G Interactions: qHTS | Potency, µM (highest dose often 46.1 µM), for the others: at the highest dose activity, negative = active, hits mostly inhibitors | AID 602310, 2012 | DNA dC->dU-editing enzyme APOBEC-3G (Homo sapiens), Q9HC16 | HeLa A3G-eYFP + Vif (tagged APOBEC3G with the HIV-1 protein that degrades it), YFP fluorescence, overnight | 0.076% of 410,000 active; note: potency is the fitted concentration of half-maximal effect; % is set by controls: 0 for no effect and ±100 for the full control effect; nearly all actives have a fitted effect of over 60% in size
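Read-out is eYFP fluorescence (Ex 488/Em 500-530) from Vif-expressing HeLa A3G-eYFP cells; more signal means A3G escaped Vif-mediated degradation. Cells plated overnight, compound pinned in, incubated overnight at 37 deg C.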
Chronic BCR inh: qHTS Assay to Find Inhibitors of Chronic Active B-Cell Receptor Signaling | ABC-DLBCL IkBa-CBG/CBR reporter, luminescence ratio, 4 h | AID 493014, 2011 | 0.05% of 340,000 active | Potency, µM (top dose mostly 46.1 µM), inactives show at the top dose activity change, negative = inhibition, most hits filed as inhibitors; active = well fitted inhibition curve with a large enough effect in the signal ratio, with a control signal flat, not every such curve was filed as active; inconclusive = small, poorly fitted or top-dose-only effect, or effect the other way, or a change in a side signal; the % refers to the signal ratio;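 note: potency is the fitted concentration of half-maximal effect; plate controls were basal doxycycline-induced cells for no effect and cells given 10 µM MG132 for full effect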
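Compounds up to 46 uM were incubated four hours with TMD8 cells whose green CBG68 luciferase is fused to IkappaBalpha; red CBR luminescence normalised the signal, and concentration-effect curves were fitted to fusion, red and ratio data.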
Vif-APOBEC3F blk: qHTS for Inhibitors of Vif-A3F Interactions: qHTS | AID 602313, 2012 | 0.2% of 390,000 active | HeLa A3F-eYFP + Vif (tagged APOBEC3F with the HIV-1 protein that degrades it), YFP fluorescence increase | Potency, µM (highest dose often 46.1 µM), without a hit: at the top dose activity, negative = active; note: potency is the fitted concentration of half-maximal effect; % of control where 0% means no effect; nearly all actives have a fitted effect of over 65% in size
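HeLa cells stably expressing Vif plus C-terminally eYFP-tagged A3F were seeded, incubated overnight at 37 deg C, dosed with compound, incubated overnight again at 37 deg C. Yellow fluorescence (Ex 488/Em 500-530) reported blocked Vif-mediated A3F-eYFP degradation.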
Active calls of the source: *; ? = inconclusive; nt = no result given; [ ] = remark or other dose. Hits are enriched below; roughly 0.54% of the tested compounds scored in any of these assays. Unless noted, calls come from the whole dose curve; as a rule, active = well fitted curve in the direction sought with a large enough effect; inconclusive = small, poorly fitted or top-dose-only effect, or another doubt; inactive = no such curve, though single readings can be large; an effect the other way counts as inactive or inconclusive.

SMILES	TCR act	MBNL1 CUG block	uPA surface inh	Vif-APOBEC3G blk	Chronic BCR inh	Vif-APOBEC3F blk
COc1cccc(C(=O)Oc2ccccc2/C=C\C(=O)c2cc3ccccc3o2)c1	0.8%[46.1 µM]	15.5%	8.91µM*	?	?	1.4%
COc1ccccc1N=C1NC(=O)/C(=C/c2ccc(N(C)C)cc2)S1	nt	?	?	3.98µM*	?	8.91µM*
Cn1cnnc1Sc1nc2ccccc2nc1NS(=O)(=O)c1ccccc1	-7.3%	47.9%	-0.7%	-1.5%	0.4%	?
O=C(N/N=C/c1cc(Cl)ccc1O)c1ccccc1Br	-14.2%	22.0%	4.47µM*	1.1%	?	0.7%
Clc1ccc(C2=Nn3c(nnc3-c3cc(-c4ccccc4)n[nH]3)SC2)cc1	nt	7.1%	nt	-15.4%	5.17µM*	-3.9%
O=CC(=O)c1ccc(F)cc1	nt	nt	nt	3.5%	nt	nt
O=C(Oc1ccc(Cl)c2cccnc12)c1cccc([N+](=O)[O-])c1	0.4%[46.1 µM]	nt	-0.5%	?	?	-14.8%
C=C(C(=O)c1ccccc1)C(c1ccccc1)C(C)C(=O)c1ccccc1 (stereo not given)	8.0%[46.1 µM]	1.8%	-7.4%	-28.0%	-18.5%	-12.8%
CC(=O)Nc1ccc(S(=O)(=O)Nc2nc3ccccc3nc2Nc2ccc3ccccc3c2)cc1	-8.6%[46.1 µM]	2.5%	12.6%	-13.7%	?	?
COc1ccc(C2Nc3ccccc3C(=O)N2Cc2ccco2)cc1COc1c(C)cccc1C (stereo not given)	nt	nt	nt	-20.7%	nt	nt
CCc1cccc(NC(=O)COC(=O)c2ccccc2OCc2ccccc2Br)c1	nt	nt	nt	2.1%	nt	nt
COC(=O)CCCCC1SCC2NC(=O)NC21O (stereo not given)	3.8%	0.708µM*	-0.8%	-3.4%	-2.4%	-3.1%
CC(C)(C)n1ncc2c(=O)n(Cc3cc(F)ccc3Cl)cnc21	nt	nt	nt	-1.4%	nt	nt
COCc1cc(C)nc2sc(C(=O)Nc3ccc(OC(F)(F)F)cc3)c(N)c12	nt	nt	nt	0.9%	nt	-5.3%
O=c1[nH]cnc2c1[nH]c(=S)n2C1O[C@@H](CO)[C@H](O)[C@@H]1O (stereo not given in full)	nt	nt	nt	0.3%	nt	nt
CC(=O)Nc1ccc(S(=O)(=O)Nc2nc3ccccc3nc2Sc2nncn2C)cc1	-14.9%	?	0.5%	-15.6%	?	10µM*
Cc1cccc(NC(=O)Cn2cc(C(=O)C3CC3)c3ccccc32)c1	-3.8%	6.8%	-0.4%	0.8%	16.2%	0.0%
COc1ccc(O)c(C(=O)c2coc(=N)c(C(=O)Nc3ccc(SC(F)F)cc3)c2)c1	4.4%	?	-7.6%	5.4%	-1.9%	12.6µM*
Oc1ccc(/C=N/NC(=S)Nc2cccnc2)cc1	-1.2%	?	3.98µM*	-0.1%	?	0.4%
CC1(C)N=c2ccc([N+](=O)[O-])c(N)c2=[N+]1[O-]	7.5%	?	10µM*	2.5%	?	0.4%
Cn1cc(CN2CCCC(C(=O)Nc3cccc(-n4cccn4)c3)C2)cn1 (stereo not given)	-5.1%	-4.5%	-3.0%	0.5%	1.5%	-0.7%
COc1cccc(/C=C/c2cnc3ccccc3n2)c1OC	nt	nt	nt	-1.3%	nt	nt
O=C(Oc1c(Cl)cc(Cl)c2cccnc12)c1cccc([N+](=O)[O-])c1	4.5%[46.1 µM]	22.3%	-3.5%	-11.3%	20.6µM*	0.4%
Cc1cccc2c(=O)n3c(cc12)-c1[nH]c2ccccc2c1CC3	-5.7%	nt	4.2%	-25.8%	nt	22.4µM*
O=C(CCl)Nc1cccc(S(=O)(=O)NC2=NCCCCC2)c1	-6.3%	nt	2.51µM*	?	?	5.0%
O=C1C(=O)c2ccccc2C(O)=C1CCCCl	1.0%	nt	11.2µM*	-16.2%	?	0.0%
OC(CBr)C[n+]1cc(Br)cc2ccccc21 (stereo not given)	nt	nt	nt	1.6%	nt	nt
CCOC(=O)COc1ccc2nsnc2c1Cl	2.2%	?	3.2%	2.4%	-0.7%	?
